Several values for one entry are separate records, joined by “and”; a condition that tells them apart may be missing. Equal values may be shown once. Results filed as inconclusive are left out. A call without a number means that no potency is given here. More than one record can exist for a structure, and the calls need not agree. Activity calls are given as the source filed them. Unless noted, calls come from the whole dose curve; as a rule, active = well fitted curve in the direction sought with a large enough effect in the repeat runs; inconclusive = weak or mixed curves; inactive = no such curve, though single readings can be large; an effect the other way counts as inactive or inconclusive.
How the values were obtained:
[1] = qHTS assay for small molecules that induce genotoxicity in human embryonic kidney cells expressing luciferase-tagged ATAD5 (AID 651632); note: nearly all actives have a fitted effect of over 15% in size; note: potency is the fitted concentration of half-maximal effect
How it was run: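 Quantitative HTS in HEK293T expressing luciferase-tagged ATAD5, whose levels rise upon DNA damage. Exposure ran 16 hr at 37C and 5% CO2, with luminescence read 30 min after Amplite addition at room temperature.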

[2] = qHTS assay for small molecule agonists of the p53 signaling pathway - cell viability (AID 651633; calls by dose curve; note: nearly all actives have a fitted effect of over 30% in size; note: potency is the fitted concentration of half-maximal effect)
How it was run: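 Viability counter-read: CellTiter-Glo luminescence (30 min, room temperature) in the same p53RE-bla plates. These plates had been exposed to compounds for 16 h at 37 C.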

[3] = qHTS assay for small molecules that induce genotoxicity in human embryonic kidney cells expressing luciferase-tagged ATAD5 - cell viability (AID 651634; calls by dose curve; note: nearly all actives have a fitted effect of over 25% in size; note: potency is the fitted concentration of half-maximal effect)
How it was run: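 After 15.5 hr incubation with compound at 37C, 5% CO2, HEK293T ATAD5-luciferase cells received CellTiter-Fluor reagent; fluorescence intensity was quantified following 30 min at 37C.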

[4] = qHTS assay for small molecule disruptors of the mitochondrial membrane potential - cell viability (AID 720634; calls by dose curve; note: nearly all actives have a fitted effect of over 20% in size; note: potency is the fitted concentration of half-maximal effect)
How it was run: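 ATP-based luminescent viability readout (CellTiter-Glo, 30 min, room temperature) in HepG2 cells multiplexed with the m-MPI membrane potential dye; compound exposure lasted 1 hr at 37 C.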

[5] = qHTS assay for small molecule disruptors of the mitochondrial membrane potential (AID 720635); note: potency is the fitted concentration of half-maximal effect
How it was run: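 Mitochondrial membrane potential tracked with Mito-MPS dye, red aggregates (ex 540/em 590 nm) against green monomers (ex 490/em 535 nm). Compound treatment 1 hr at 37C, dye 30 min in HepG2.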

[6] = qHTS assay to test for compound auto fluorescence at 590 nm (red) in HepG2 cells (AID 720674); note: potency is the fitted concentration of half-maximal effect
How it was run: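 We screened compounds on adherent HepG2 cells, incubating them for an hour at 37 C in 5% CO2 before reading emission at 590 nm under 540 nm excitation; values reflect equivalence to Rose Bengal sodium fluorescence.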

[7] = qHTS assay to test for compound auto fluorescence at 535 nm (green) in HepG2 cells (AID 720675); note: potency is the fitted concentration of half-maximal effect
[8] = qHTS assay to test for compound auto fluorescence at 460 nm (blue) in HEK293 cells (AID 720678)
How it was run: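 HEK293, 2,000 cells/well, 10% dialyzed FBS; attach 4-5 hr 37C; pin compound or DMSO; o/n 37C/5% CO2; fluorescence 405/460 nm; triamterene-equivalent units.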

[9] = qHTS assay to test for compound auto fluorescence at 590 nm (red) in HEK293 cells (AID 720679); note: potency is the fitted concentration of half-maximal effect
How it was run: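 Intensity at 540nm excitation and 590nm emission is reported as Rose Bengal sodium-equivalent autofluorescence. Measurements followed overnight exposure (37C, 5% CO2) of HEK293 cells, 2,000 per well, to 23 nL compound.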

[10] = qHTS assay for small molecule agonists of the p53 signaling pathway (AID 651631; calls by dose curve; note: nearly all actives have a fitted effect of over 15% in size; note: potency is the fitted concentration of half-maximal effect)
How it was run: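 HCT-116 cells carrying a beta-lactamase reporter under p53 response elements were dosed with compound for 16 h at 37 °C. LiveBLAzer B/G FRET substrate was then added for 2 h at room temperature, and fluorescence intensity was read to detect pathway agonism.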
Tags give direction and shape of the fitted curve or compound fluorescence and quenching.

SMILES	Potency [1]	Potency [2]	Potency [3]	Potency [4]	Potency [5]	Potency [6]	Potency [7]	Potency [8]	Potency [9]	Potency [10]
CN(C)CCOC(c1ccccc1)c1ccccc1	inactive	inactive	inactive	inactive	inactive	inactive	inactive	inactive	inactive	
CN1CCc2cccc3c2[C@H]1Cc1ccc(O)c(O)c1-3	inactive	inactive	inactive	inactive	inactive	inactive	inactive	inactive	inactive	
Nc1c2c(nc3ccccc13)CCCC2	inactive	inactive	inactive	inactive	inactive	inactive	inactive	inactive	inactive	
CN(C)CCOC(C)(c1ccccc1)c1ccccn1 (stereo not given)	inactive	inactive	inactive	inactive		inactive	inactive	inactive	inactive	inactive
Nc1ccc(S(N)(=O)=O)cc1		inactive	inactive	inactive	inactive	inactive	inactive	inactive	inactive	inactive
CCCCCCCCCCCC[N+](C)(C)Cc1ccccc1	inactive	18.8 µM (active) and 47.6 µM (active) and 29.7 µM (active)	26.8 µM (active) and 74.5 µM (active)	inactive	8.41 µM (active) and 19 µM (active) and 21 µM (active)	inactive	inactive	inactive	inactive	
CCCCOC(=O)c1ccc(O)cc1		inactive	inactive	inactive	23.7 µM (active) and 9.81 µM (active) and 19.3 µM (active)	inactive	inactive	inactive	inactive	inactive
Cc1cc(C)nc(NS(=O)(=O)c2ccc(N)cc2)n1		inactive	inactive	inactive	inactive	inactive	inactive	inactive	inactive	inactive
CC(O)(P(=O)(O)O)P(=O)(O)O	inactive	inactive	inactive	inactive	inactive	inactive	inactive	inactive	inactive	
CC(=O)Nc1c(I)c(NC(C)=O)c(I)c(C(=O)O)c1I	inactive	inactive	inactive	inactive	inactive	inactive	inactive	inactive	inactive	
NC(=O)n1c(O)c(C(=O)c2cccs2)c2cc(Cl)ccc21	inactive	8.41 µM (active)		inactive	11.9 µM (active)	inactive	inactive	inactive	inactive	5.96 µM (active)
CNNCc1ccc(C(=O)NC(C)C)cc1		inactive	inactive			inactive	inactive	inactive	inactive	inactive
Oc1ccccc1		inactive	inactive	inactive	inactive	inactive	inactive	inactive	inactive	inactive
Nc1c(N=Nc2ccc(-c3ccc(N=Nc4cc(S(=O)(=O)O)c5ccccc5c4N)cc3)cc2)cc(S(=O)(=O)O)c2ccccc12	inactive	inactive	13.3 µM (active) and 27.3 µM (active)	inactive	17.2 µM (active)	inactive	inactive	inactive	inactive	
O=C1O[C@H]([C@@H](O)CO)C(O)=C1O	inactive		inactive	inactive	inactive	inactive	inactive	inactive	inactive	inactive
CN(C)C(=S)SC(=S)N(C)C	inactive	inactive and 243 nM (active)		inactive	2.98 µM (active) and 28 µM (active) and 61.1 µM (active)	inactive	inactive	inactive	inactive	inactive
CN1CCC[C@H]1c1cccnc1	inactive		inactive	inactive	inactive	inactive	inactive	inactive	inactive	
O=S1(=O)OC(c2ccc(O)cc2)(c2ccc(O)cc2)c2ccccc21	inactive	inactive	48.6 µM (active) and 8.63 µM (active)			inactive	inactive	inactive	inactive	
C=C(C)C(=O)OCC(C)O (stereo not given)	inactive	inactive	inactive	inactive		inactive	inactive	inactive	inactive	
CC(=O)CCC(=O)O	inactive		inactive	inactive	inactive	inactive	inactive	inactive	inactive	
CN1[C@@H]2CC(OC(=O)[C@H](CO)c3ccccc3)C[C@H]1[C@@H]1O[C@@H]12 (stereo not given in full)	inactive	inactive	inactive			inactive	inactive	inactive	inactive	
O=C1NC(=O)C(c2ccccc2)(c2ccccc2)N1	inactive		inactive	inactive	inactive	inactive	inactive	inactive	inactive	
C=C1CC[C@H](O)C/C1=C\C=C1/CCC[C@]2(C)[C@@H]([C@H](C)CCCC(C)C)CC[C@@H]12	inactive	26.6 µM (active) and 60.6 µM (active)		inactive	inactive	inactive	inactive	inactive	inactive	

SMILES	Potency [1]	Potency [2]	Potency [3]	Potency [4]	Potency [5]	Potency [6]	Potency [7]	Potency [8]	Potency [9]	Potency [10]
CC(C)c1c(C(=O)Nc2ccccc2)c(-c2ccccc2)c(-c2ccc(F)cc2)n1CC[C@@H](O)C[C@@H](O)CC(=O)O				inactive		inactive	inactive	inactive	inactive	
C/C=C/C=C/C(=O)O		inactive	inactive	inactive	inactive	inactive	inactive	inactive	inactive	
COc1ccc(CN(CCN(C)C)c2ccccn2)cc1			inactive			inactive	inactive	inactive	inactive	
C1=CC2C3C=CC(C3)C2C1 (stereo not given)	inactive	inactive	inactive	inactive		inactive	inactive	inactive	inactive	
CCCCC(CC)C(=O)O (stereo not given)		inactive		inactive	inactive and 6.86 µM (active)	inactive	inactive	inactive	inactive	
Cc1ccc(S(=O)(=O)O)cc1		inactive	inactive	inactive	inactive	inactive	inactive	inactive	inactive	
O=CC(=O)c1ccccc1		inactive	inactive	inactive		inactive	inactive	inactive	inactive	
CCCCCCc1ccc(O)cc1O	inactive	inactive and 54.6 µM (active) and 61.1 µM (active)	inactive		5.96 µM (active) and 4.87 µM (active) and 6.86 µM (active)	inactive	inactive	inactive	inactive	
CCN(Cc1c(F)cccc1Cl)c1c([N+](=O)[O-])cc(C(F)(F)F)cc1[N+](=O)[O-]	inactive		inactive	inactive	54.5 µM (active)	inactive	inactive	inactive	inactive	
CCCC[P+](CCCC)(CCCC)CCCC		inactive	inactive	inactive	inactive	inactive	inactive	inactive	inactive	
O=c1[nH]cnc2c1ncn2[C@H]1CC[C@@H](CO)O1	inactive		inactive	inactive	inactive	inactive	inactive	inactive	inactive	
CC/C(=C(\c1ccccc1)c1ccc(OCCN(C)C)cc1)c1ccccc1		54.5 µM (active) [middle of 5 runs]	29.8 µM (active) and 61.5 µM (active)	54.8 µM (active) and 61.1 µM (active)		inactive	inactive	inactive	inactive	
C1CCC(C(CC2CCCCN2)C2CCCCC2)CC1 (stereo not given)	inactive	23.7 µM (active)	26.6 µM (active)		5.96 µM (active)	inactive	inactive	inactive	inactive	
O=C1NS(=O)(=O)c2ccccc21			inactive	inactive	inactive	inactive	inactive	inactive	inactive	
CN[C@H]1CC[C@@H](c2ccc(Cl)c(Cl)c2)c2ccccc21	inactive	29.8 µM (active)	inactive	inactive		inactive	inactive	inactive	inactive	
COc1ccc2cc(S(=O)(=O)N[C@H](CC(=O)N[C@H](Cc3ccc(CN4[C@H](C)CCC[C@@H]4C)cc3)C(=O)N(C)C(C)C)c3ccc4c(c3)OCO4)ccc2c1	inactive		57.9 µM (active)	inactive	10.3 µM (active)	inactive	inactive	inactive	inactive	
CC(C)NCC(O)c1ccc(O)c(O)c1 (stereo not given)		inactive	inactive	inactive	inactive	inactive	inactive	inactive	inactive	
CCN(CC)C(=O)c1cccc(C)c1	inactive	inactive	inactive	inactive		inactive	inactive	inactive	inactive	
O=C(Nc1ncc([N+](=O)[O-])s1)c1cccs1	3.76 µM (active)		26.6 µM (active)	15 µM (active)	0.668 µM (active)	inactive	inactive	inactive	inactive	
O=C1OC2(c3ccccc31)c1cc(Br)c(O)c(Br)c1Oc1c2cc(Br)c(O)c1Br	inactive	inactive	21.1 µM (active) and 1.56 µM (active) and 19.9 µM (active)	inactive		3.16 µM (active) and 2.51 µM (active)	12.6 µM (active) and 4.47 µM (active) and 17.8 µM (active)	inactive	5.01 µM [fluorescent] (active) and 4.47 µM [fluorescent] (active) and 3.55 µM [fluorescent] (active)	
F[B-](F)(F)F	inactive		inactive	inactive	inactive	inactive	inactive	inactive	inactive	
CC(=O)CC(c1ccccc1)c1c(O)c2ccccc2oc1=O (stereo not given)			inactive	inactive		inactive	inactive	inactive	inactive	
